# Source: the supplement of paper PMC10646978
# ± gives the standard deviation.
# Tests used:
# Settings in all cases: modulator concentration 10 µM
# [1] = tested on: RAW-Dual (murine macrophage reporter line); test: NF-kB reporter (SEAP) activity fold change vs agonist alone; higher = enhanced NF-kB activity
# Procedure, shortened: (§1)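 Compound reached 10 μM final in each well by pin transfer, onto RAW-Dual murine macrophage reporter cells seeded at 50 000 per well in 384-well plates. After 1 hour at 37 °C, the cells were stimulated overnight with a PRR agonist. SEAP in the supernatant was read with QUANTI-Blue at 620 nm absorbance for NF-κB, and Lucia luciferase was read with QUANTI-Luc luminescence for IRF. Each signal was turned into fold change against the mean agonist-only control on the same plate, and two replicate plates were averaged with propagated errors.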
# [2] = tested on: RAW-Dual (murine macrophage reporter line); test: IRF reporter (Lucia luciferase) activity fold change vs agonist alone; higher = enhanced IRF activity
# Procedure, shortened: as §1
# [3] = tested on: RAW-Dual (murine macrophage reporter line); test: viability score (confluency relative to resting cells, overnight) (fraction); higher = more viable, active = viable (0.7 or more)
# Procedure, shortened: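 Overnight exposure to 10 μM final compound was carried out on RAW-Dual macrophages in 384-well plates. IncuCyte software generated two confluency masks over all wells imaged with IncuCyte. The viability score gives confluency in relation to resting cells. A compound met the cutoff if each mask exceeded 70% of resting cells.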
# [4] = agonist: CpG ODN 1826 0.5 ug/mL
SMILES,"NF-kB reporter [1, 4]",NF-kB reporter ([1]; agonist: LPS 0.1 ug/mL),NF-kB reporter ([1]; agonist: MPLA […]),IRF reporter ([2]; agonist: 3'3'-cGAMP 10 ug/mL),IRF reporter ([2]; agonist: LPS 0.1 ug/mL),IRF reporter ([2]; agonist: MPLA […]),viability score [3]
CC1COc2c(N3CCN(C)CC3)c(F)cc3c(=O)c(C(=O)O)cn1c23 (centres undefined) [Prestw-237],1.46 ± 0.24,1.01 ± 0.12,1.12 ± 0.16,1.14 ± 0.033,0.8 ± 0.078,0.894 ± 0.15,0.983 (active)
N[C@@H](CSCCCO)C(=O)O,0.987 ± 0.073,1.01 ± 0.051,0.937 ± 0.033,0.922 ± 0.077,0.995 ± 0.047,0.971 ± 0.089,1 (active)
COc1ccc(-c2cc(=O)oc3cc(OCc4cc5c(cc4Cl)OCO5)ccc23)cc1,0.738 ± 0.058,0.829 ± 0.13,1.08 ± 0.11,0.983 ± 0.053,1.17 ± 0.068,1.16 ± 0.15,1.01 (active)
O=C(C=Cc1cccnc1)c1cc2ccc1CCc1ccc(cc1)CC2,1.03 ± 0.058,0.76 ± 0.071,0.752 ± 0.05,0.639 ± 0.023,0.998 ± 0.063,1.03 ± 0.35,1.01 (active)
COC(CNC(=O)CSc1ccc(F)cc1)c1ccc(C)s1 (centres undefined),1.07 ± 0.33,1.1 ± 0.067,1.05 ± 0.067,0.898 ± 0.03,1.06 ± 0.16,1.11 ± 0.1,0.985 (active)
CCCCNc1ccc(C(=O)OCCN(C)C)cc1.Cl,0.906 ± 0.12,0.983 ± 0.31,0.987 ± 0.055,0.824 ± 0.039,1.15 ± 0.34,1.09 ± 0.086,1.01 (active)
O=[N+]([O-])c1ccc(Nc2ccccc2O)c2nonc12,1.74 ± 0.097,1.21 ± 0.088,1.7 ± 0.099,0.69 ± 0.023,1.55 ± 0.11,1.28 ± 0.17,0.9 (active)
Cc1ccc(/C(=C\CN2CCCC2)c2ccccn2)cc1.Cl.O,0.96 ± 0.26,1.11 ± 0.056,1.05 ± 0.073,0.672 ± 0.03,1.09 ± 0.13,1.31 ± 0.18,0.553 (inactive)
COc1ccc(Br)c(C(=O)N2CCCC2CS(=O)(=O)c2ccccc2)c1 (centres undefined),0.982 ± 0.12,1.08 ± 0.085,0.957 ± 0.075,0.988 ± 0.051,0.984 ± 0.098,0.876 ± 0.11,1 (active)
COc1ccc(Cc2nnc(C3CCN(S(C)(=O)=O)CC3)s2)cc1,0.978 ± 0.069,1.04 ± 0.085,0.93 ± 0.12,1.06 ± 0.093,1.25 ± 0.076,1.09 ± 0.13,0.994 (active)
COC(=O)C1C(=O)C(=CNCc2ccccc2)C(=O)CC1(C)C (centres undefined),1.12 ± 0.1,0.99 ± 0.072,0.943 ± 0.035,1.04 ± 0.18,1.06 ± 0.049,0.992 ± 0.066,1 (active)
Cc1cc2nc(SCc3cc4c(cc3Cl)OCO4)[nH]c2cc1C,0.749 ± 0.065,0.976 ± 0.047,0.91 ± 0.094,0.636 ± 0.042,1.2 ± 0.083,1.25 ± 0.12,1.01 (active)
C#Cc1cccc(Nc2ncnc3cc4c(cc23)OCCOCCOCCO4)c1,0.937 ± 0.043,1 ± 0.11,1.11 ± 0.093,1.02 ± 0.05,1.2 ± 0.17,1.39 ± 0.36,1.02 (active)
CC(=NOCON=C(C)c1ccc(Cl)c(Cl)c1)c1ccc(Cl)c(Cl)c1,0.944 ± 0.057,0.993 ± 0.086,0.936 ± 0.07,0.974 ± 0.034,1.38 ± 0.14,1.18 ± 0.1,1.01 (active)
CS(=O)(=O)N(CC(=O)Nc1ccccc1Cl)c1ccc(Cl)c(C(F)(F)F)c1,0.753 ± 0.067,1.08 ± 0.062,0.874 ± 0.052,1.52 ± 0.11,1.35 ± 0.14,1.25 ± 0.2,0.961 (active)
COC1(CNC(=O)C2CCN(S(C)(=O)=O)CC2)CCSC1 (centres undefined),0.879 ± 0.04,0.875 ± 0.076,1.07 ± 0.1,0.946 ± 0.074,1.08 ± 0.15,1.22 ± 0.34,0.97 (active)
COc1ccc(-c2cc3nc(C)cc(NCCN4CCOCC4)n3n2)cc1OC,1.11 ± 0.086,0.962 ± 0.076,0.976 ± 0.026,1.06 ± 0.13,0.998 ± 0.12,1.05 ± 0.22,0.997 (active)
O=C(O)c1cc(S(=O)(=O)N2CCCCC2)c(Cl)cc1Cl,0.937 ± 0.082,1.04 ± 0.087,0.965 ± 0.12,0.912 ± 0.11,1.18 ± 0.11,1.06 ± 0.28,1.01 (active)
CC(=O)Nc1nc(C2CC2)cc(-c2ccco2)c1C#N,1.38 ± 0.23,1.09 ± 0.09,1.02 ± 0.08,0.937 ± 0.026,1.16 ± 0.12,1.17 ± 0.12,1 (active)
COc1ccc(C)c2sc(=NC(=O)c3ccccc3)n(C)c12,1.16 ± 0.11,1.17 ± 0.06,2.25 ± 0.073,0.904 ± 0.05,0.969 ± 0.15,2.01 ± 0.31,0.99 (active)
N=C(N)NCCN1CCCCCCC1.O=S(=O)(O)O,1.25 ± 0.3,1.11 ± 0.088,1.24 ± 0.26,0.929 ± 0.032,1.27 ± 0.14,1.24 ± 0.12,0.993 (active)
CCC(=O)c1ccc(N2CCCCCC2)c(F)c1,0.864 ± 0.067,0.96 ± 0.074,1.14 ± 0.16,1 ± 0.048,1.61 ± 0.1,2.1 ± 0.18,0.982 (active)
CCCCc1nc(Cl)c(CO)n1Cc1ccc(-c2ccccc2-c2nnn[nH]2)cc1 [Prestw-1433],1.2 ± 0.29,1.08 ± 0.054,1.02 ± 0.065,0.944 ± 0.034,1.29 ± 0.14,1.32 ± 0.19,1 (active)
O=C(Nc1ccccn1)c1ccc(OCC2CCCO2)nc1 (centres undefined),1.12 ± 0.064,1.02 ± 0.077,1 ± 0.031,0.936 ± 0.077,1.04 ± 0.059,1.04 ± 0.1,0.997 (active)
CC(=O)N1CCN(C(=O)Cn2cnc(-c3ccc(C)cc3)cc2=O)CC1,0.929 ± 0.095,1.01 ± 0.1,1.06 ± 0.14,1.02 ± 0.058,1.17 ± 0.24,1.18 ± 0.45,0.964 (active)
COC(=O)CSc1ccc2nnc(-c3ccc(F)cc3)n2n1,1.12 ± 0.088,1.1 ± 0.057,1.06 ± 0.023,0.71 ± 0.05,0.719 ± 0.042,0.803 ± 0.069,1 (active)
COC(=O)C1=C(C)NC(C)=C(C(=O)OC(C)C)C1c1cccc2nonc12 (centres undefined),0.79 ± 0.062,0.942 ± 0.073,1.11 ± 0.096,0.645 ± 0.04,1.08 ± 0.07,0.967 ± 0.14,1 (active)
